One experiment has as its system HEK293. The experiment can be described thus: Cytotoxic Profiling of Annotated Libraries Using Quantitative High-Throughput Screening (AID 1296008). For max response: % is set by controls: 0 for no effect and ±100 for the full control effect. The note with it: Five cell lines viability, CellTiter-Glo ATP luminescence, 48-72 h; max response: stronger effect = lower value. In short, it runs like this:
(§1)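 Cells exposed to compounds for 48 or 72 hr at 37 degrees Celsius. Viability read as ATP-coupled luminescence with CellTiter-Glo after 10 min at room temperature.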
Background: In ATP-based viability assays light output follows the ATP content of the culture.

A further experiment has as its system HaCat. The experiment is described as above. The following applies: Five cell lines viability, CellTiter-Glo ATP luminescence, 48-72 h; max response: stronger effect = lower value. The gist of the method: as §1
The next experiment relates to CRL-7250. Described as above. The note with it: Five cell lines viability, CellTiter-Glo ATP luminescence, 48-72 h; max response: stronger effect = lower value. The gist of the method:
as §1

Another experiment concerns KB-3-1. The description is as above. The following applies: Five cell lines viability, CellTiter-Glo ATP luminescence, 48-72 h; max response: stronger effect = lower value. The gist of the method: as §1
The test system of another experiment is PC49. In words: qHTS profiling for inhibitors of Plasmodium falciparum proliferation (AID 504749). The following applies: P. falciparum in erythrocytes, SYBR Green DNA, 72 h; series mostly up to 28.7 µM. The gist of the method: (§2)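 Each compound contacts P. falciparum-infected red blood cells for 72 h at 37 C; lysis buffer (Tris, EDTA, saponin, Triton X, SYBR Green I) is added and fluorescence measured next morning; values normalized to controls.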
A general note: Quantitative high-throughput screening tests each substance at several concentrations.

The next experiment concerns SC27B. Described as above. The note with it: P. falciparum in erythrocytes, SYBR Green DNA, 72 h; series mostly up to 28.7 µM. The gist of the method:
as §2

In the next experiment the test system is TAB113. The description is as above. The following applies: P. falciparum in erythrocytes, SYBR Green DNA, 72 h; series mostly up to 28.7 µM. The gist of the method: as §2
Another experiment relates to TAB109. The description is as above. The note with it: P. falciparum in erythrocytes, SYBR Green DNA, 72 h; series mostly up to 28.7 µM. The gist of the method: as §2
In the next experiment the test system is TAB165. The description is as above. The following applies: P. falciparum in erythrocytes, SYBR Green DNA, 72 h; series mostly up to 28.7 µM. In short, it runs like this:
as §2

The subject of the next experiment is W2. The description is as above. The following applies: P. falciparum in erythrocytes, SYBR Green DNA, 72 h; series mostly up to 28.7 µM. The gist of the method: as §2

SMILES strings stand for the structures. Values joined by “and” are separate entries in the source; they are usually repeats but may differ in a detail not shown here. Equal entries are not always repeated. Results filed as inconclusive are left out. A number with no mark means an inactive call. Active and inactive are the calls of the source. Calls come from the whole dose curve; as a rule, active = well fitted inhibition curve with a large enough effect; inconclusive = small, poorly fitted or top-dose-only effect; inactive = flat fitted curve, though single readings scatter.
Note: nearly all actives have a fitted effect of over 60% in size.
Potency is the fitted concentration of half-maximal effect.

Take `c1ccc(CCNc2nc(-c3ccccc3)cs2)cc1`: the Potency in the experiment with HEK293 is 11900 nM (active). Besides, in the experiment on HaCat, the call was inactive.

`O=C1CN(/N=C/c2ccc([N+](=O)[O-])o2)C(=O)N1`: the call in the experiment on CRL-7250 was inactive. The figures for the max response with HaCat and with KB-3-1 were 1.83% and -3.33%, respectively.

For the compound `Clc1ccccc1-c1nc(-c2ccncc2)no1`, the Potency result in the experiment on PC49, in the experiment with SC27B and in the experiment on TAB113 was “inactive” in each case. In addition, the values for the max response with CRL-7250 and in the experiment on KB-3-1 were -4.27% and 12%, respectively. Besides, the result in the experiment with HaCat was inactive.

Take `O=C(O)c1ccccc1Nc1cccc(C(F)(F)F)c1`: the Potency result in the experiment on PC49, in the experiment with SC27B, in the experiment with TAB109, with TAB113, in the experiment with TAB165 and in the experiment with W2 was “inactive” throughout. Moreover, the figures for the max response in the experiment with CRL-7250 and in the experiment on HEK293 were 0.849% and 3.56%, respectively.

For `CC(=O)O[C@H]1C[C@@]2(C)[C@@H](C[C@@H](O)[C@H]3[C@@]4(C)CC[C@@H](O)[C@@H](C)[C@@H]4CC[C@@]32C)/C1=C(\CCC=C(C)C)C(=O)O`, the call in the experiment with CRL-7250 and in the experiment with KB-3-1 was inactive. Further, the max response in the experiment on HEK293 was -11.3%; in the experiment with KB-3-1, -11.2%.

Regarding `Fc1ccc2[nH]c(CN3CCN(c4ccccn4)CC3)cc2c1`, the figures for the max response in the experiment with CRL-7250 and in the experiment on KB-3-1 were -22.3% and -22.6%, respectively.

Regarding `CS(=O)(=O)c1ccc(-n2nc(C(F)(F)F)cc2-c2ccc(F)cc2)cc1`, the max response with HEK293 was 1.42%. Besides, the compound was classed as inactive in the experiment with HaCat.

With `CCN(CC)CCCCNc1ncc2cc(-c3c(Cl)cccc3Cl)c(NC(=O)NC(C)(C)C)nc2n1`, in the experiment on HaCat, the Potency is 20600 nM (active).

In the case of `CCCCCCCCCCCCCCCCCC(=O)O`, the Potency entry in the experiment with PC49, with SC27B, with TAB113, in the experiment on TAB165 and in the experiment with W2 was “inactive” in each case. For the same compound, the outcome in the experiment on HEK293 and in the experiment on HaCat was inactive.

Regarding `CN1[C@@H]2CC[C@H]1CC(OC(c1ccccc1)c1ccccc1)C2` (stereo partly specified), the Potency in the experiment with PC49 was 3.55 µM (active) and 1.41 µM (active); with TAB165 it was 11200 nM (active); in the experiment on W2, 1900 nM (active). Further, in the experiment with SC27B, the Potency entry was “inactive”. The max response in the experiment on CRL-7250 was 0.151%; in the experiment with HEK293, -16.7%. Further, the call with HaCat was inactive.

With `COc1ccc(/C=C/C(=O)Nc2ccccc2C(=O)O)cc1OC`, the Potency entry in the experiment with PC49, in the experiment with SC27B, with TAB109, in the experiment on TAB113 and with TAB165 was “inactive” each time. The max response in the experiment on CRL-7250 is 2.22%; in the experiment on HEK293, 0.531%; with KB-3-1 it was -5.53% and 8.2%.

As to `CCCCC1C(=O)N(c2ccccc2)N(c2ccc(O)cc2)C1=O` (stereo unspecified), the Potency with HEK293 is 4730 nM (active). The max response with KB-3-1 is -9.78%.

In the case of `CC1(C)S[C@@H]2[C@H](NC(=O)[C@H](NC(=O)N3CCN(S(C)(=O)=O)C3=O)c3ccccc3)C(=O)N2[C@H]1C(=O)O`, the Potency result in the experiment on PC49, in the experiment with SC27B, in the experiment on TAB109, with TAB113, in the experiment on TAB165 and in the experiment on W2 was “inactive” in each case. The max response is 4.22% in the experiment with CRL-7250 and -0.837% with HEK293. In addition, the compound was called inactive with HaCat.

For `CC(N)C(=O)OC(C)(C)Cc1ccc(Cl)cc1` (stereo unspecified), the Potency with W2 was 4260 nM (active). The max response in the experiment with CRL-7250 was 4.4%. The call in the experiment on HaCat was inactive.

As to `Cc1c(Nc2ncccc2C(=O)O)cccc1C(F)(F)F`, the Potency entry with PC49, in the experiment on SC27B, in the experiment with TAB109, in the experiment with TAB113, in the experiment with TAB165 and in the experiment with W2 was “inactive” throughout. For the same compound, the max response with CRL-7250 is -2.3%; in the experiment on HEK293, -18.7%; in the experiment with HaCat, 1.65%.

For `Cc1nc2ccccc2n1Cc1ccc(Cl)cc1`, the Potency entry in the experiment on PC49, with SC27B, in the experiment on TAB109, with TAB113 and in the experiment with TAB165 was “inactive” each time. For the same compound, the results for the Potency with CRL-7250 and in the experiment with HEK293 were 2110 nM (active) and 1680 nM (active), respectively. Also, the max response in the experiment on KB-3-1 was -8.87%.

Turning to `CCCC(=O)OC[C@@H](OC(=O)CCC)[C@@H](OC(=O)CCC)[C@H](Cn1c2nc(=O)[nH]c(=O)c-2nc2cc(C)c(C)cc21)OC(=O)CCC`, the Potency result in the experiment with PC49 was “inactive”. Also, the compound was classed as inactive in the experiment with CRL-7250. Moreover, in the experiment with HaCat, the max response is 4.67%.

For `COc1cc2c3cc1Oc1cc(ccc1O)C[C@@H]1c4c(cc(OC)c(O)c4Oc4ccc(cc4)C[C@@H]3N(C)CC2)CC[N+]1(C)C`, the Potency result in the experiment with PC49, in the experiment on SC27B, in the experiment with TAB109, with TAB113, in the experiment with TAB165 and in the experiment with W2 was “inactive” in each case. Besides, the figures for the max response in the experiment with CRL-7250 and in the experiment with HaCat were 1.72% and 1.8%, respectively. Besides, in the experiment with HEK293, the compound was called inactive.

As to `CCCCN(CC)c1nc(C)nc2c1c(C)cn2-c1c(C)cc(C)cc1C`, the max response was -5.83% in the experiment on CRL-7250, 4.42% with HaCat and -14.3% with KB-3-1.

For `COC(=O)C1=C(C)NC(C)=C(C(=O)OCC(C)=O)C1c1ccccc1[N+](=O)[O-]` (stereo unspecified), the result in the experiment on HEK293 and with HaCat was inactive.

For `O=C(OCc1ccccc1)c1ccccc1`, the Potency entry with PC49, in the experiment on SC27B, in the experiment on TAB109, with TAB113, with TAB165 and in the experiment on W2 was “inactive” throughout. For the same compound, the max response with HEK293 was -2.07%; in the experiment with HaCat, 4.92%; in the experiment on KB-3-1, 3.34%.

Consider `[O-][n+]1ccccc1SSc1cccc[n+]1[O-]`, for which the Potency is 1.41 µM (active) with PC49; 891 nM (active) in the experiment on SC27B; 891 nM (active) with TAB109; 891 nM (active) with TAB113; 891 nM (active) in the experiment on TAB165; 757 nM (active) in the experiment on W2. For the same compound, the Potency in the experiment with CRL-7250 is 461 nM (active); in the experiment on HEK293, 411 nM (active); in the experiment with HaCat, 731 nM (active).

On to `Cc1cc(O)c2ccccc2c1O`, for which the Potency result in the experiment with PC49, in the experiment with SC27B, in the experiment with TAB109, in the experiment on TAB113 and in the experiment with TAB165 was “inactive” in each case. Further, the Potency in the experiment on W2 was 9530 nM (active). In addition, the max response in the experiment on CRL-7250 is -18%; in the experiment with KB-3-1, 6.5%. In addition, in the experiment on HaCat, the compound was classed as inactive.

Regarding `Cc1c(C(=O)O)c(O)cc2c1C(=O)c1c(O)c([C@@H]3O[C@H](CO)[C@@H](O)[C@H](O)[C@H]3O)c(O)c(O)c1C2=O`, the max response in the experiment with HEK293 is -35.5%.

On to `COc1ccc(-c2cc(=S)ss2)cc1`, for which the Potency result with PC49, with TAB109 and with W2 was “inactive” throughout. The max response was -2.86% with CRL-7250 and 24% with KB-3-1. In addition, the call in the experiment on HaCat was inactive.

`Cc1onc(-c2c(F)cccc2Cl)c1C(=O)N[C@@H]1C(=O)N2[C@@H]1SC(C)(C)[C@@H]2C(=O)O`: the max response in the experiment with CRL-7250 is -6.01%; with KB-3-1, 3.63% and 6.4%. For the same compound, the result in the experiment with HEK293 and with KB-3-1 was inactive.

Source of the values: PubChem BioAssay (NCATS).
